Only some compounds are listed: those with a hit (about 7.5% of all), similar ones and a draw of the others.
FBPA Giardia inh: qHTS Assay for Inhibitors of Fructose-1,6-bisphosphate Aldolase from Giardia Lamblia; A8B2U2; purified Giardia FBPA; Potency, µM (highest dose often 59.6 µM), for inactives: at the top dose activity, negative = inhibition, actives largely listed as inhibitors; 290,000 compounds, 0.71% hits; AID 2451, 2010; note: potency is the fitted concentration of half-maximal effect; nearly all actives have a fitted effect of over 55% in size
Target sequence (A8B2U2 whole entry, looked up): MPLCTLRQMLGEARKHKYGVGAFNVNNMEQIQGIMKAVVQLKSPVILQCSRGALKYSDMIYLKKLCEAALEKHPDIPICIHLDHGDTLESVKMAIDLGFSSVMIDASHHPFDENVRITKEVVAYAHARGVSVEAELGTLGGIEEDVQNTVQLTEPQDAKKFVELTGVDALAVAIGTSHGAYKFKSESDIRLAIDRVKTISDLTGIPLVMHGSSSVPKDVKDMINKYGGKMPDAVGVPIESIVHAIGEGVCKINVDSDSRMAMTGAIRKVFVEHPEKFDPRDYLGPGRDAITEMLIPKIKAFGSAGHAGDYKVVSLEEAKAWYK
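Giardia FBPA (40 nM reagent) was preincubated 10 min at RT with compound (up to 57.5 uM final), then substrate plus GAPDH/TPI/NAD/arsenate coupling system with diaphorase/resazurin was added; resorufin fluorescence (525/598 nm) was read after 20 min.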
Vaccinia mCherry: qHTS for Stage-Specific Inhibitors of Vaccinia Orthopoxvirus: mCherry Reporter Primary qHTS. Vaccinia virus mCherry reporter infection, fluorescence. 310,000 compounds, 0.63% hits. Potency, µM (doses to about 36.5 µM), inactives show at the top dose activity change, negative = inhibition, usual class: inhibitors. AID 720579, 2013; calls by dose curve; tested in A549 cells; note: potency is the fitted concentration of half-maximal effect; nearly all actives have a fitted effect of over 35% in size
VACV Venus inh: qHTS for Stage-Specific Inhibitors of Vaccinia Orthopoxvirus: Venus Reporter Primary qHTS; Vaccinia virus Venus reporter expression, fluorescence; Potency, µM (highest dose often 36.5 µM), for inactives: at the highest dose activity change, negative = inhibition, most hits filed as inhibitors; 330,000 compounds, 0.46% hits; AID 720580, 2013; calls by dose curve; tested in A549 cells; note: potency is the fitted concentration of half-maximal effect; nearly all actives have a fitted effect of over 30% in size
HCV inhibitor: qHTS Assay for Inhibitors of Hepatitis C Virus (HCV); Huh7.5.1 HCVcc-Cre infection, luciferase reporter, 44 h; Potency, µM (titrated, usually from 41.8 µM), for inactives: at the top dose activity change, negative = inhibition, usual class: inhibitors; 340,000 compounds, 3.4% hits; AID 651820, 2012; note: potency is the fitted concentration of half-maximal effect
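Whole-lifecycle infectious HCVcc-Cre system; cells 1,000/well, compound then virus (~0.5 moi) added 4 h after plating, 44 h culture. Luciferase read 15 sec following 15 min substrate incubation, room temp.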
HCMV inh: qHTS Assay for inhibitors of the human cytomegalovirus (HCMV); HFF cells, HCMV-luciferase reporter, 72 h; hits give low values; 410,000 compounds, 4.5% hits; activity change, negative = inhibition, % at 57.5 µM; in the data active = activity change below about -60%; inconclusive = no clear call, values can overlap the other calls; inactive = above about -39%
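Cell-based, HFFs, 1000 cells/well, 16 h 37C; cpds in DMSO + HCMV-luc, MOI 1 PFU/cell; 72 h 37C; OneGlo luminescence after 5 min RT; norm. to buffer vs Salinomycin 10uM.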
FMDV antiviral: High Throughput Screening for Foot and Mouth Disease Virus Antivirals; FMDV antiviral cell-based qHTS; Potency, µM (series often up to 57.9 µM), without a hit: at the highest dose activity change, negative = inhibition, hits mostly inhibitors; 410,000 compounds, 1.2% hits; AID 1159524, 2015; calls by dose curve; tested in HEK293T cells; note: read-out not given here; potency is the fitted concentration of half-maximal effect; nearly all actives have a fitted effect of over 45% in size
Numbers without * were called inactive; i = inactive; ? = inconclusive; · = no result shown. Unless noted, calls come from the whole dose curve; as a rule, active = well fitted curve in the direction sought with a large enough effect; inconclusive = small, poorly fitted or top-dose-only effect, or another doubt; inactive = no such curve, though single readings can be large; an effect the other way counts as inactive or inconclusive. % is set by controls: 0 for no effect and ±100 for the full control effect.

SMILES	FBPA Giardia inh	Vaccinia mCherry	VACV Venus inh	HCV inhibitor	HCMV inh	FMDV antiviral
CC(=O)OC1CCC2(C)C3CCC4(C)C(C(C)=O)CCC4C3CC3OC32C1 (stereo not given)	·	i	0.5%	6.7%	-61.1*	-16.7%
N#C/C(=C\c1ccc(C(=O)O)cc1)c1ccccn1	8.9%	-1.8%	-11.0%	1.3%	-27.9	1.3%
CCn1c(CC(=O)Nc2ccc(Cl)c(Cl)c2)nnc1SCc1ccc(C)cc1	-4.3%	i	-7.8%	-10.2%	-23.6	-16.8%
O=C(CN1C(=O)c2ccccc2S1(=O)=O)NC1CCCCCC1	1.2%	i	1.7%	14.6%	-74.5*	52.5%
N#CC(=C(O)COC(=O)CCCNC(=O)c1ccc(Cl)cc1)c1nc2ccccc2[nH]1	·	4.9%	22.1%	1.3%	44.5	-7.5%
CCOc1ccc(NC(=O)Cn2c(C)cc3ccccc3c2=O)cc1	·	-5.8%	-1.1%	·	9.6	-13.3%
COC(=O)C(c1ccccc1)(c1cn(C)c2ccccc12)C(Nc1ccccc1)c1ccccc1 (stereo not given)	·	·	·	·	-24.5	·
CCOC(=O)c1cccc(NC(=O)c2cc3cc4ccc(C)cc4nc3o2)c1	·	-5.8%	0.3%	·	27.1	-19.1%
Cc1ccc(-c2ccc(C#N)c(=O)n2CC(=O)N(C)C)cc1	-6.5%	-13.1%	1.5%	-1.3%	-70.0*	-2.0%
Cc1ccc(Sc2c(O)c3ccccc3n(C)c2=O)cc1	-12.7%	·	·	-15.6%	0.9	-12.5%
COc1cc(C2C3=C(COC3=O)Oc3cc4c(cc32)OCO4)cc(OC)c1OC(C)=O (stereo not given)	·	?	?	3.7%	-69.1*	6.7%
COc1ccc(OC)c(NC(=O)c2cc(-c3cc(C)cc(C)c3O)n[nH]2)c1	14.1%	?	-29.4%	3.98µM*	-67.8*	1.7%
CC1(c2ccc(Cl)cc2)CC(C)(C)N(C(=O)c2ccccc2)c2ccccc21 (stereo not given)	·	-0.7%	-12.4%	·	-82.7*	?
c1ccc(COc2ccc(OCCCN3CCCC3)cc2)cc1	-25.5%	-3.7%	-15.8%	10µM*	10.7	-16.2%
Cc1ccc(S(=O)(=O)NCc2ccccc2)cc1C(=O)NCc1ccncc1	·	i	-10.7%	·	-14.6	36.3%
O=C(CC(Sc1ccc(Br)cc1)C(=O)O)c1ccc(F)cc1 (stereo not given)	-3.5%	·	·	-16.9%	-29.2	-20.1%
O=C(OCC(=O)N1CCCC1)c1cc(Cl)ccc1[N+](=O)[O-]	2.4%	5.4%	-18.9%	1.2%	-32.2	-20.2%
COc1ccc(-n2ncc3c(=O)n(CC(=O)Nc4ccc5c(c4)OCCO5)cnc32)cc1	2.2%	-14.2%	-7.6%	-29.0%	-60.1*	4.5%
Cc1ccc2cc(C(c3nnnn3C3CCCC3)N(Cc3ccco3)Cc3cccs3)c(=O)[nH]c2c1 (stereo not given)	-0.3%	·	·	-24.0%	-8.6	-5.5%
COC(=O)c1ccc(-n2ccnc2)cc1	7.3%	i	5.3%	15.3%	-27.7	-8.2%
O=C(O)c1cc(-c2ccc(Cl)c(Cl)c2)n(-c2ccccc2)n1	-11.6%	i	-10.3%	20.0%	-0.1	-13.9%
O=C(NCc1ccccc1F)c1ccc2c(c1)OCCO2	-3.5%	-13.0%	-3.7%	1.3%	67.0	43.1%
COCCCNC(=O)c1oc2c(c1C)-c1nn(Cc3ccccc3Cl)cc1CC2	·	-27.8%	-21.5%	·	-18.9	-10.8%
O=C(NCc1ccccc1)C1=C[C@@H](c2csc3ccccc23)C[C@@H](OCc2ccc(CO)cc2)O1	-17.0%	?	?	?	-97.9*	2.8%
COc1ccccc1NC(=O)Cc1nc(=O)[nH]c(=O)[nH]1	·	-14.1%	-5.4%	·	-11.6	-9.8%
SMILES	FBPA Giardia inh	Vaccinia mCherry	VACV Venus inh	HCV inhibitor	HCMV inh	FMDV antiviral
CCOP(=O)(OCC)C(Nc1ccccn1)c1ccc(F)cc1 (stereo not given)	4.5%	-18.8%	-7.5%	16.7%	-69.6*	-3.2%
COc1cccc(C(=O)NCc2nc(-c3ccccc3)no2)c1OC	·	i	-0.5%	·	8.3	-10.0%
CCCCn1c(SCC(=O)/C(C#N)=C(\C)N)nc2ccccc2c1=O	-5.3%	?	-23.4%	?	-72.7*	-21.3%
COC(/C(C)=C/C=C/C(C)=C/c1coc(C)n1)C(C)C1CC(O)C2(C)OC2C=CC(C)C2CC(CC(=O)O2)CC2OC2C(=O)O1 (stereo not given)	·	?	?	9.6%	-80.4*	-26.2%
Cc1cc2nc(-c3cc4ccccc4[nH]3)c(=O)n(/C=C(/c3ccccc3)n3c(=O)[nH]c4ccccc43)c2cc1C	·	·	·	·	10.1	·
CN(c1ccc(C(=O)Nc2cccnc2)cc1)S(=O)(=O)c1ccc(Cl)cc1	-1.7%	-22.5%	-18.9%	-19.6%	-18.0	?
N#Cc1ccc2c(c1)N(CCCN1CCC(O)CC1)c1ccccc1S2	3.2%	-20.4%	-11.3%	·	·	-2.3%
O=C(NCCc1ccccc1)c1ccc2c(c1)OCO2	-5.2%	-10.0%	-12.9%	6.6%	-78.7*	7.94µM*
CN(CP(=O)(O)C(O)c1ccccc1)S(C)(=O)=O (stereo not given)	9.4%	·	11.4%	13.8%	-88.0*	-3.5%
O=c1cc(CSc2nnc(-c3cccs3)n2Cc2ccccc2)nc2sc3ccccc3n12	6.0%	-14.6%	?	?	-93.3*	15.8µM*
O=C1CCCc2ccccc2N1Cc1ccc(F)cc1	0.4%	·	·	15.2%	-27.0	-14.5%
Cc1ccccc1NC(=S)N(C)Cc1cn(C)c2ccccc12	-1.0%	-2.4%	-16.4%	0.6%	-69.5*	6.8%
CN1/C(=C\C(=O)C[n+]2cccc(C(N)=O)c2)C(C)(C)c2ccccc21	-1.9%	-28.3%	-4.1%	7.1%	-32.9	-17.5%
O=C(NNC(=S)NCc1ccccc1)c1ccc2c(c1)OCO2	6.7%	-9.4%	-20.7%	16.4%	-65.1*	-2.1%
COc1ccc2c(Sc3ccc(C)cc3)c(C(=O)NCc3ccc(F)cc3)[nH]c2c1	·	-9.7%	-6.0%	·	-15.9	0.5%
Cc1cccc(Oc2nc(-c3ccccn3)nc3ccccc23)c1	6.6%	?	?	?	-72.3*	-11.7%
CCOC(=O)c1ccc(NC(=S)N(CCCN2CCN(CC)CC2)Cc2cccs2)cc1	0.3%	-3.6%	-28.7%	?	0.9	46.2%
COC(=O)c1ccccc1Sc1ncnc2onc(C)c12	-22.1%	-19.8%	-4.2%	?	-23.4	28.2µM*
COc1ccc2cc3cc(C(=O)N4CCN(c5ccccc5)CC4)oc3nc2c1	4.0%	·	·	7.5%	-1.9	-20.4%
